Outcome and AC50 data for 16 compounds are collected here from PubChem BioAssay (EPA / NIEHS).

Inconclusive results are not listed. Active and inactive are the calls of the source. The calls were made as follows: active = hit-call score of the fitted dose curve at least 0.9, where 1 is the maximum; inconclusive = response in the unintended direction; inactive = score below 0.9.

In one test the target is PGR (gene 5241) (UniProt P06401). In words: NVS_NR_hPR: NovaScreen (NVS) Nuclear Receptor Binding Assay for human Progestron Receptor (PR) (AID 2283360).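 Also: active means loss of bound radioligand signal versus DMSO baseline.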 Summed up: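 Cell-free radioligand binding using receptor protein extracted from T47D cells, read by scintillation counting 18 hours after dosing. Loss of signal relative to DMSO baseline indicates displacement; primary screen single concentration 25 uM in duplicate, actives followed in concentration series.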
PGR (gene 5241), sequence (P06401 whole entry, looked up): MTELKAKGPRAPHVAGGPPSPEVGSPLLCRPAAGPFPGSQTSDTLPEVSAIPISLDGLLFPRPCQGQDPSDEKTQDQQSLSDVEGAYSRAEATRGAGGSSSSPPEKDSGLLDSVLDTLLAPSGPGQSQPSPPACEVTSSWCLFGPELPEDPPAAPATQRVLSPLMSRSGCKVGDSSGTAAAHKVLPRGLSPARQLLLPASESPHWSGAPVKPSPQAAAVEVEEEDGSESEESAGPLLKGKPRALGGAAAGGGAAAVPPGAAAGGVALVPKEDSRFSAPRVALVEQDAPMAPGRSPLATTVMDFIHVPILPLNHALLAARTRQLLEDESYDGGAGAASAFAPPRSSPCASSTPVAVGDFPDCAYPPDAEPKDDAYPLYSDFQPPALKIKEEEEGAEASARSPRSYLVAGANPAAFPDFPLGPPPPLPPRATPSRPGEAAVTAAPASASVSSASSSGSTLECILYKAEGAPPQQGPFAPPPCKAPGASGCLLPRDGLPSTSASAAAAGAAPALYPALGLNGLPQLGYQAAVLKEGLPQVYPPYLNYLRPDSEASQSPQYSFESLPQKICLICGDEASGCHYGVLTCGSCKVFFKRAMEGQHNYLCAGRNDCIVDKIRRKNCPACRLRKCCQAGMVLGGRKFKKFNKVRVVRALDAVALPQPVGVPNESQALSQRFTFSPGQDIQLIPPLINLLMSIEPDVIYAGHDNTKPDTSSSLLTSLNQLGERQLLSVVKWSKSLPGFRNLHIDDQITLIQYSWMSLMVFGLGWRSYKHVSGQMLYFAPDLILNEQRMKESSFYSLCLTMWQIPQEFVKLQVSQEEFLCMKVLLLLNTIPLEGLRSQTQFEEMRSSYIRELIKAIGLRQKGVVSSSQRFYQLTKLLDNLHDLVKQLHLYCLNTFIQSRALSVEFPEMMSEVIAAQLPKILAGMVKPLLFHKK

The target of test [1] is guinea pig Sigma Receptor, Non-selective Binding, SIGMAR1 (gene 100135589) (UniProt Q60492). In words: NVS_OR_gSIGMA_NonSelective: NovaScreen (NVS) Nuclear Receptor Binding Assay for guinea pig Sigma Receptor, Non-selective Binding (AID 2283367). Summed up:
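Membranes from guinea pig brain incubated with radioligand and test chemical for 1 h, then filtered and scintillation-counted. Duplicate primary testing at 25 uM, with concentration-series follow-up for actives.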

For test [2], the system named is guinea pig Dopamine Transporter (DAT), gene 100714898. In words: NVS_TR_gDAT: NovaScreen (NVS) Transporter Assay for guinea pig Dopamine Transporter (DAT) (AID 2283369).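 Also: active compounds lower bound radioligand signal relative to DMSO.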 Summed up:
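Guinea pig striatal membranes; radioligand displacement measured by filter-based scintillation counting 2 h after dosing. Initial duplicate screen at 25 uM, then concentration-response up to 50 uM for hits; loss of signal versus DMSO baseline.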

In test [3] the target is human Dopamine Transporter (DAT), SLC6A3 (gene 6531) (UniProt Q01959). In words: NVS_TR_hDAT: NovaScreen (NVS) Transporter Assay for human Dopamine Transporter (DAT) (AID 2283374).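 Also: activity means loss of bound radioligand signal relative to DMSO.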 Summed up:
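hDAT membranes + tritiated/iodinated radioligand, competitive displacement; 1 h; filter scintillation readout. Single conc 25 uM (duplicate), then conc-response for actives. DMSO = negative control.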

Test [4] concerns the target rat Serotonin Transporter (SERT), Slc6a4 (gene 25553) (UniProt P31652). In words: NVS_TR_rSERT: NovaScreen (NVS) Transporter Assay for rat Serotonin Transporter (SERT) (AID 2283375). Summed up: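 Rat forebrain membranes were incubated with test chemical for 1 hour; radioligand binding to SERT was measured by filter-based scintillation counting. Primary screen ran in duplicate at 25 uM, with actives followed up in concentration series; DMSO served as negative control.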

Test [5] deals with Androgen Receptor/SRC-1 Co-activator, AR (gene 367) (UniProt P10275). In words: OT_AR_ARSRC1_0960: Odyssey Thera (OT) 16-hour HEK293T Protein-Complementation Assay for Androgen Receptor/SRC-1 Co-activator (AID 2283353).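 Also: actives raise the signal above DMSO so potency reflects increased AR and SRC-1 complex.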 Summed up:
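Stable HEK293T line carries AR and SRC-1 each linked to a Venus fragment; chemicals are applied for 16 h, cells imaged at two wavelengths, and the 488 nm nucleus/cytoplasm ratio is taken as the signal, rising relative to DMSO.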

For test [6] the target is unchanged. In words: OT_AR_ARSRC1_0480: Odyssey Thera (OT) 8-hour HEK293T Protein-Complementation Assay for Androgen Receptor/SRC-1 Co-activator (AID 2283354).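 Also: hits raise the complementation signal above DMSO so AC50 marks enhancers.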 Summed up: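 Split-Venus PCA, stable HEK293T, AR/SRC-1 fusions; 8 h exposure. Readout: 488nm N/C fluorescence ratio, ≥400 cells/image; fitted upward vs DMSO baseline.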
Test [7] deals with Estrogen receptor (Homo sapiens) (UniProt P03372). In words: OT_ER_ERaERa_1440: Odyssey Thera (OT) 24-hour HEK293T Protein-Complementation Assay for Estrogen Receptor-alpha/-alpha Homodimer (AID 2283349).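 Also: hits raise fluorescence above DMSO for agonists and antagonists alike.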 Summed up:
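Cells (HEK293T) carrying the fragment-tagged ERα LBD (aa 310-547) pair are treated with chemical for 24 hours. Nuclear and/or cytoplasmic fluorescence is then quantified on a laser scanning cytometer. Activity is scored as signal gain against DMSO.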

Test [8] has as its target Estrogen receptor beta (Homo sapiens) (UniProt Q92731). In words: OT_ER_ERbERb_0480: Odyssey Thera (OT) 8-hour HEK293T Protein-Complementation Assay for Estrogen Receptor-beta/-beta Homodimer (AID 2283357).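 Also: active means signal gain over DMSO baseline.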 Summed up:
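Homodimerization of ER-beta LBD measured by protein-fragment complementation in HEK293T; 8 h dosing; fixed, Draq5 counterstain; fluorescence intensity gain over DMSO baseline, positive fitting direction; laser scanning cytometry.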

In test [9] the target is Retinoic acid receptor alpha (Homo sapiens) (UniProt P10276). In words: NVS_NR_hRAR_Antagonist: NovaScreen (NVS) Nuclear Receptor Binding Assay for human Retinoic Acid Alpha Receptor Antagonism (RAR) (AID 2283358). Summed up: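 Read-out: time-resolved FRET binding signal, 2 h post-dose, cell-free extracted protein. Antagonism scored as signal loss versus DMSO negative control. Primary single-concentration screen at 25 uM in duplicate; concentration series for actives.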
Retinoic acid receptor alpha (Homo sapiens), sequence (P10276 whole entry, looked up): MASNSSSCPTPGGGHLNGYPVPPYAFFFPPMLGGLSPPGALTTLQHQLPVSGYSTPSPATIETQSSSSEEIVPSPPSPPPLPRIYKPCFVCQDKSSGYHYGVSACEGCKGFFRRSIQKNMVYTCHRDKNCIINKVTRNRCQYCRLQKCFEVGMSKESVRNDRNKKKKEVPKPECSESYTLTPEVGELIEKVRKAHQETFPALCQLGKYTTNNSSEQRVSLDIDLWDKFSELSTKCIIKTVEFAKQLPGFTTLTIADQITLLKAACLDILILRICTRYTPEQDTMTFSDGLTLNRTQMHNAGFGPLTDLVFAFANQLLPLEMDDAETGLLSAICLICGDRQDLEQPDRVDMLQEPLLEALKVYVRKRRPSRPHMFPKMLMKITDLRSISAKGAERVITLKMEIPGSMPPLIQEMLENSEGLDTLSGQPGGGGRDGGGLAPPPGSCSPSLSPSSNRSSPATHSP

Test [10] has as its target human Peroxisome Proliferator-activated Receptor alpha (PPARa), PPARA (gene 5465) (UniProt Q07869). In words: NVS_NR_hPPARa: NovaScreen (NVS) Nuclear Receptor Binding Assay for human Peroxisome Proliferator-activated Receptor alpha (PPARa) (AID 2283359).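 Also: activity means loss of TR-FRET signal versus DMSO baseline.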 Summed up: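 TR-FRET signal measured at 1 h post-dosing; loss-of-signal versus DMSO negative control taken as activity. Extracted gene-protein, cell-free format. Initial single-point duplicates at 25 uM, then concentration-response retests.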

The target of test [11] is Retinoic acid receptor alpha (Homo sapiens) (UniProt P10276). In words: NVS_NR_hRARa_Agonist: NovaScreen (NVS) Nuclear Receptor Binding Assay for human Retinoic Acid Alpha Receptor Agonism (RAR) (AID 2283361). Summed up: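 TR-FRET signal, 2 h post-dosing; cell-free extracted protein; DMSO = baseline, positive fitting direction; 25 uM single-point duplicate, then concentration series for actives.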

Test [12] deals with Glucocorticoid receptor (Homo sapiens) (UniProt P04150). In words: NVS_NR_hGR: NovaScreen (NVS) Nuclear Receptor Binding Assay for human Glucocorticoid Receptor (GR) (AID 2283363).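 As to AC50: activity is loss of specific radioligand binding signal relative to DMSO.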 Summed up:
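Filter scintillation readout of tritiated/iodinated radioligand displaced by test chemical; cell-free extracted protein; 16 h. DMSO = negative control/baseline. Duplicate single-point 25 uM screen, then concentration-response on actives.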

The target of test [13] is Nuclear receptor subfamily 1 group I member 2 (Homo sapiens) (UniProt O75469). In words: NVS_NR_hPXR: NovaScreen (NVS) Nuclear Receptor Binding Assay for human Pregnane X Receptor (PXR) (AID 2283365).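 Also: a drop in FRET signal versus DMSO baseline means the compound binds.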 Summed up: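 Cell-free binding assay with extracted human PXR protein, read by TR-FRET 2 h after dosing; loss of signal relative to DMSO baseline indicates binding. Primary screen at 25 uM in duplicate, actives retested in concentration series.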
Nuclear receptor subfamily 1 group I member 2 (Homo sapiens), sequence (O75469 whole entry, looked up): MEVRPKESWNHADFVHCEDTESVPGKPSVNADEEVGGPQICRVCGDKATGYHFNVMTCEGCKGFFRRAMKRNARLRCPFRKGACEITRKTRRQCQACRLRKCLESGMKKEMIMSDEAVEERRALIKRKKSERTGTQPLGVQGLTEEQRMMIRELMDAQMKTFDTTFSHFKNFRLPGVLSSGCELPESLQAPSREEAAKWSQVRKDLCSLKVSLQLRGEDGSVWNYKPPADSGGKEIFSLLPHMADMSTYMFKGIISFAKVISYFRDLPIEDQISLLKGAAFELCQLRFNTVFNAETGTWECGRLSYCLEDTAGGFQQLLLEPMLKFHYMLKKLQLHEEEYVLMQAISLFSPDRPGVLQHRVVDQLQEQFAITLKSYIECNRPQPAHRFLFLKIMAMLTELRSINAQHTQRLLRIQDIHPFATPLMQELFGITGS

The target of test [14] is rat Androgen Receptor (AR), Ar (gene 24208) (UniProt P15207). In words: NVS_NR_rAR: NovaScreen (NVS) Nuclear Receptor Binding Assay for rat Androgen Receptor (AR) (AID 2283366). Summed up:
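Actives from a duplicate single-concentration (25 uM) primary run went on to concentration series. Displacement of radioligand was counted by filtration and scintillation, 18 h post-dose, using prostate extracts from testosterone-pretreated rats, with DMSO as baseline.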

The target in test [15] is human Norepinephrine Transporter (NET), SLC6A2 (gene 6530) (UniProt P23975). In words: NVS_TR_hNET: NovaScreen (NVS) Transporter Assay for human Norepinephrine Transporter (NET) (AID 2283377).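 Also: cell-free membrane protein extracted from CHO cells expressing human NET; displacement of radioligand from human NET seen as loss of scintillation signal.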 Summed up:
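CHO cell extracts expressing the transporter; tritiated or iodinated tracer displaced competitively; filtration plus scintillation readout at 1 h. Single-point duplicates at 25 uM, concentration series for follow-up; activity = signal drop relative to DMSO.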

The target in test [16] is Estrogen receptor (Homo sapiens) + Estrogen receptor beta (Homo sapiens) (UniProt P03372+Q92731). In words: OT_ER_ERaERb_1440: Odyssey Thera (OT) 24-hour HEK293T Protein-Complementation Assay for Estrogen Receptor-alpha/-beta Homodimer (AID 2283356).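 Also: heteromer of ER alpha and ER beta binding domains; hits raise reporter fluorescence and both agonists and antagonists give an increase.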 Summed up: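 HEK293T cells stably expressing a PCA pair of ERα LBD (aa 310-547) and ERβ LBD (aa 263-489) were dosed for 24 h. Fluorescence intensity increase versus DMSO vehicle was fitted as gain-of-signal.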

Androgen Receptor/SRC-1 Co-activator, AR (gene 367), sequence (P10275 whole entry, looked up, the tested form may be a part): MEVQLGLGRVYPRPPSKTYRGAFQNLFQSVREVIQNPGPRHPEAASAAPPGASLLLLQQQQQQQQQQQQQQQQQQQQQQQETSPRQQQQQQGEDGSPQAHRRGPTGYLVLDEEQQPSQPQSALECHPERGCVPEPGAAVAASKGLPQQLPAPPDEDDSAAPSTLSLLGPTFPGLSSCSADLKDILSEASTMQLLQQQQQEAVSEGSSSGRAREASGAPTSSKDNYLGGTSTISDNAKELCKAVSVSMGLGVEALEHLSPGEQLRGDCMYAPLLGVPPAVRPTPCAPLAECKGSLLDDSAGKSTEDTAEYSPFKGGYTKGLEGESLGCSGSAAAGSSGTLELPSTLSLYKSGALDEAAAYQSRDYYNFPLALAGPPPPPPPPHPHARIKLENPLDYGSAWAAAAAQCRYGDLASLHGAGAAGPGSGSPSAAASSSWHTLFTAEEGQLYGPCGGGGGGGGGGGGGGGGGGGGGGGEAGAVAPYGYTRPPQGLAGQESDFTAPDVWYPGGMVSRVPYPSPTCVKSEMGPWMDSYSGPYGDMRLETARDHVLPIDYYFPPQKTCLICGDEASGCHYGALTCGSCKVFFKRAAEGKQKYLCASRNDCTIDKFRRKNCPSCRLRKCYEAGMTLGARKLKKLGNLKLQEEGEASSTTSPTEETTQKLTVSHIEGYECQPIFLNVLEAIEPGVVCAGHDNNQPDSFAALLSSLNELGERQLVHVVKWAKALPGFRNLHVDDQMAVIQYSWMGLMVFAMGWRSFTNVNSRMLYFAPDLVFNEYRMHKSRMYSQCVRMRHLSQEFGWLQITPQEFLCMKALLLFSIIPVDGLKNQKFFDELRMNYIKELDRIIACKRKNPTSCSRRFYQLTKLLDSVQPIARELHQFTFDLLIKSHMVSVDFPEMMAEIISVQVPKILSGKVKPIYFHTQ
human Dopamine Transporter (DAT), SLC6A3 (gene 6531), sequence (Q01959 whole entry, looked up): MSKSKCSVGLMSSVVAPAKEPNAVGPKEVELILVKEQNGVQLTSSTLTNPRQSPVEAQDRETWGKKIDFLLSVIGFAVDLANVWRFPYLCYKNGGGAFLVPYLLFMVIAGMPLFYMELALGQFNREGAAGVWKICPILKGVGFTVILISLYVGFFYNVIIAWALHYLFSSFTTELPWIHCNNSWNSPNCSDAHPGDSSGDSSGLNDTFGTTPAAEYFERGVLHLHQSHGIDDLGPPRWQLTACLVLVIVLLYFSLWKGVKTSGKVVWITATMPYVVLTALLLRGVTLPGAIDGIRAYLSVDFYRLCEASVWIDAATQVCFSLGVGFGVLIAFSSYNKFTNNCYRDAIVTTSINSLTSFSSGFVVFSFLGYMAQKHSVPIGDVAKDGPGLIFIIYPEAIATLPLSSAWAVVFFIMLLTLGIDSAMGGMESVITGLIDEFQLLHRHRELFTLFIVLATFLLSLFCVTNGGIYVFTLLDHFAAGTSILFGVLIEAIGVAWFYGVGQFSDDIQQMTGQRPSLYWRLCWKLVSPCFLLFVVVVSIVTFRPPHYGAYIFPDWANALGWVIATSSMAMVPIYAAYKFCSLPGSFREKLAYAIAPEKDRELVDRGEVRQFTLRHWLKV
rat Serotonin Transporter (SERT), Slc6a4 (gene 25553), sequence (P31652 whole entry, looked up): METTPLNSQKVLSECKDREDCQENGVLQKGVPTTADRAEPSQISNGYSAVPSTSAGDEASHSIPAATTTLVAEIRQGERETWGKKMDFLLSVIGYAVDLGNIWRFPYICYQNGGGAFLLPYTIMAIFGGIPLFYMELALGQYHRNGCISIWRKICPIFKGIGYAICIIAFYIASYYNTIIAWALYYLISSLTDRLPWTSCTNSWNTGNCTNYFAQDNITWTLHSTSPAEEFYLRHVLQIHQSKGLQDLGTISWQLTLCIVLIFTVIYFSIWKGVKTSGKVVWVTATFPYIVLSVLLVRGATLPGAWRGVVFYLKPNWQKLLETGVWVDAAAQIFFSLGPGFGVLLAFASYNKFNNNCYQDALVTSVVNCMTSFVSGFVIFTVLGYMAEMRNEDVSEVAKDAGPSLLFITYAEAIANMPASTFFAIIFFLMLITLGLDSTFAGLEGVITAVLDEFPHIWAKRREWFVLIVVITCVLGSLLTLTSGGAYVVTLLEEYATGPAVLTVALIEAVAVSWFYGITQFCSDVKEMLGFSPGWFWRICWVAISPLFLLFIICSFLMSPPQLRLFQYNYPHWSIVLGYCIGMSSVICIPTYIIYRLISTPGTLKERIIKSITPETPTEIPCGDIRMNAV
Estrogen receptor (Homo sapiens), sequence (P03372 whole entry, looked up, the tested form may be a part): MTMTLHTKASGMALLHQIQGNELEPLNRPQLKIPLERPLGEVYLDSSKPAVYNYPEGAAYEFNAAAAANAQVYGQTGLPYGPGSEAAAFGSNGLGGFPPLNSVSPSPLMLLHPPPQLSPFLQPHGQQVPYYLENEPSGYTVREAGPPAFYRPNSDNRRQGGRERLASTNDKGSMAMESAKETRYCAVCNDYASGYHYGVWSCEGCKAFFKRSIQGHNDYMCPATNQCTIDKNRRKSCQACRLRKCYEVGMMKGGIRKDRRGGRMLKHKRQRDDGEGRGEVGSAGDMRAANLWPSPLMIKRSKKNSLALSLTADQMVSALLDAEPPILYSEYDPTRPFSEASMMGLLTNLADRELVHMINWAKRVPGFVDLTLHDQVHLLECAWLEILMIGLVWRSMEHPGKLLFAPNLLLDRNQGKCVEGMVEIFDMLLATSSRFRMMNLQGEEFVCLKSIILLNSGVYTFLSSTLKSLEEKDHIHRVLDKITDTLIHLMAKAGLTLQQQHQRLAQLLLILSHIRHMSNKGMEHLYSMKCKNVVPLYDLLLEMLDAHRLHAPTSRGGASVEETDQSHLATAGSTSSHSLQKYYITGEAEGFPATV
guinea pig Sigma Receptor, Non-selective Binding, SIGMAR1 (gene 100135589), sequence (Q60492 whole entry, looked up): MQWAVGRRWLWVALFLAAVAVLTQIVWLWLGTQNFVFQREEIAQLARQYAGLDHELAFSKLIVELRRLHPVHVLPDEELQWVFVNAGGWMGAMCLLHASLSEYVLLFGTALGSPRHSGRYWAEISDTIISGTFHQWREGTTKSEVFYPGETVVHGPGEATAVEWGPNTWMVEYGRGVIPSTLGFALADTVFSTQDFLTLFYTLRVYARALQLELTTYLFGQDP

Turning to `c1ccc(C[P+](c2ccccc2)(c2ccccc2)c2ccccc2)cc1`, in the test with PGR (gene 5241), the outcome was inactive. Also, the half-maximal activity concentration (AC50) was 4.57 µM (active) in test [1], 15.1 µM (active) in [2], 16.7 µM (active) in [3] and 3.33 µM (active) in [4].
For `C[C@]12CC[C@H]3C(=CCc4cc(O)ccc43)[C@@H]1CCC2=O`, the half-maximal activity concentration (AC50) in [5] was 1.42 µM (active); in test [6] it was 0.555 µM (active); in the test with PGR (gene 5241), 46.7 µM (active); in test [2], 1.16 µM (active); in test [3], 4.59 µM (active); in [4], 15.6 µM (active).
For the compound `O=C=Nc1cccc2c(N=C=O)cccc12`, the outcome with PGR (gene 5241) was inactive.
On to `CCN(CC)c1ccc2c(c1)Oc1cc(N(CC)CC)ccc1C21OC(=O)c2ccccc21`, for which the call in test [2] was inactive. The AC50 in test [4] was 8.16 µM (active).
Regarding `CCCCCCCCCCCCC[N+](C)(C)Cc1ccccc1`, the result in test [7], in test [8] and in test [12] was inactive. The half-maximal activity concentration (AC50) in [5] is 14.7 µM (active); in test [6], 14.6 µM (active); in test [9], 9.07 µM (active); in test [10], 21 µM (active); in test [11], 13.4 µM (active); in [13], 3.9 µM (active).
With `CCN(CC)c1ccc(C=O)c(O)c1`, the concentration at half-maximal activity (AC50) with PGR (gene 5241) was 41.7 µM (active); in [14] it was 25 µM (active); in [2] it was 15 µM (active); in test [15] it was 25 µM (active).
As for `O=C1c2c(O)ccc(Nc3ccc(CCO)cc3)c2C(=O)c2c([N+](=O)[O-])ccc(O)c21`, in [12], the AC50 was 23.5 µM (active).
For `CCn1c2ccccc2c2ccccc21`, in [3], the outcome was inactive.
On to `Cc1cc(C)c(O)c(C(C)(C)C)c1`, for which the half-maximal activity concentration (AC50) in [1] is 16.5 µM (active).
For the compound `CC(C)(C)c1cc(CCC(=O)OCC(COC(=O)CCc2cc(C(C)(C)C)c(O)c(C(C)(C)C)c2)(COC(=O)CCc2cc(C(C)(C)C)c(O)c(C(C)(C)C)c2)COC(=O)CCc2cc(C(C)(C)C)c(O)c(C(C)(C)C)c2)cc(C(C)(C)C)c1O`, the call in test [7], in [16] and in [8] was inactive.
As to `O=C(c1ccccc1)c1ccc(Cl)cc1`, in test [3], the AC50 was 20.2 µM (active).
As for `CCOC(=O)C1CC(=O)C(=C(O)C2CC2)C(=O)C1` (stereo not drawn), the outcome in test [7] and in [16] was inactive.
For `CCN(CC)c1ccc(C=O)cc1`, the half-maximal activity concentration (AC50) is 41.5 µM (active) in the test with PGR (gene 5241) and 15.8 µM (active) in test [4].
`Cc1cc(O)c(C(C)(C)C)cc1C(C)(C)C`: the half-maximal activity concentration (AC50) in [3] was 23.7 µM (active); in test [15], 16.5 µM (active).
Regarding `N#Cc1ccccc1O`, the call in [7] and in [13] was inactive.
On to `O=C1c2ccccc2C(=O)c2c(Cl)cccc21`, for which, in [14], the outcome was inactive.
